Measurements taken from PubChem BioAssay (EPA / NIEHS).
The source made the active and inactive calls. Rule for the calls: active = hit-call score of the fitted dose curve at least 0.9, where 1 is the maximum; inactive = score below 0.9.

What follows are compounds tested on Fatty Acid-Binding Protein 1 (FABP1), FABP1 (gene 2168) (assay: LTEA_HepaRG_FABP1: Life Technologies and Expression Analysis (LTEA) Assay for Fatty Acid-Binding Protein 1 (FABP1) using HepaRG (AID 2283494)). Details: mRNA level, 48 h; actives raise or lower the signal.
Method: LTEA_HepaRG is a cell based, multiplexed-readout assay that uses HepaRG, a human liver cell line, with measurements taken at 48 hours after chemical dosing on a 96-well plate.LTEA_HepaRG_FABP1 is one of 102 assay component(s) measured in the LTEA HepaRG cell culture assay. It is a marker of Steatosis.Data from the assay component LTEA_HepaRG_FABP1 was analyzed into 1 endpoint. This assay endpoint, LTEA_HepaRG_FABP1, was analyzed with bidirectional fitting relative to DMSO as the negative control and baseline of activity. Using a type of inducible reporter, measures of mRNA induction for gain or loss-of-signal activity can be used to understand regulation of transcription factor activity. To generalize the intended target to other relatable targets, this assay endpoint is annotated to the transporter intended target family, where the subfamily is fatty acid carrier protein.
A total of 1060 chemcials from the ToxCast library were tested in eight-point concentration-response experiments. Cell culture and cytotoxicity assays were conducted at Thermo Fisher Scientific's Custom Services facility (Madison, WI). A single lot of human HepaRG cells (Thermo Fisher Scientific, Frederick, MD) was used for the cell culture experiments. 96-well format collagen type I coated plates of human HepaRG cells were prepared using established methods. Briefly, cryopreserved HepaRG cells were thawed, plated at a density of approximately 100,000 cells/well in HepaRG Thaw, Plate, and General Purpose media (HPRG770, Thermo Fisher Scientific), and incubated for 48 hours. 0.5% DMSO was selected as vehicle control to balance the requisite need of DMSO in HepaRG cultures to maintain differentiation (for example, baseline metabolism, proportions of hepatocytes vs. cholangiocytes), while enabling further hepatic receptor pathway activation (for example, PXR and CAR) in response to chemical exposure. 48 hours after plating, the culture medium was replaced with HepaRG Serum-Free Incudtion Media. Cells were exposed to each test chemical in duplicate and maintained in CO2 incubators for another 48 hours. Chemical plates were thawed to room temperature and 200x concentrations of treatment groups were prepared. 8-point conentration-reponse curves were made with the highest exposure at 100 uM, followed by half-log dilutions, all in 0.5% DMSO. Each test plate contained variouse controls, induction positive controls (1mM phenobarbital), cytotoxicity positive controls ([…] aflatoxin B1), vehicle controls (0.5% DMSO), and total lysis controls (0.5% DMSO). Cell morphology images were taken using an Essen IncuCyte FLR automated microscope, with six 96-well plates imaged in about 24 minutes. Images were captured and exported and JPEG files. Spent culture media was transfered to black-well plates for the LDH assay, and remaining media was sorted at -80 C for later use. Cells were treated with RLT buffer and frozen until shipped for gene expression analysis. Total RNA was isolated from the cell suspension in 75 uL of Buffer RLT (Qiagen, Germantown, MD 20874) by Quintiles/Expression Analysis (Durham, NC) using a custom isolation procedure. Total RNA from each plate well was transferred to a preamplification plate. Fluidigm's 96.96 Dynamic ArrayTM (Fluidigm, Amsterdam, the Netherlands) technology was used for gene expression analyses by quantitative reverse transcription polymerase chain reaction (qRT-PCR, performed by Quintiles/Expression Analysis, Durham, NC)89. Standard TaqManTM Assays (Applied Biosystems/ThermoFisher Scientific, Foster City, CA) were used to assess the expression of 93 genes selected based on their selectivity and sensitivity to important hepatic receptors known to be modulated by environmental chemicals; importance in human hepatocyte functionality; and hepatotoxicity. […]
For `CCOC(=O)c1ccc(C2CCC(NC[C@H](O)COc3ccc(O)c(NS(C)(=O)=O)c3)CC2)cc1` (stereo not given in full), the outcome was “inactive”.
In the case of `CCCCC(CC)COC(=O)CCCCCCCCC(=O)OCC(CC)CCCC` (stereo not given), the outcome is reported as “inactive”.
`CCOCCOCCOCCO` was tested, and the outcome was “inactive”.
In the case of `COC(=O)CC(=O)OC`, the AC50 is reported as 50 µM (active).
In the case of `On1ccccc1=S`, the outcome is reported as “inactive”.
In the case of `Cc1ccc(S(=O)(=O)O)cc1C`, the outcome is reported as “inactive”.
`COc1ccc(/C=C/S(=O)(=O)NC(=O)c2ccc(C)cc2Cl)cc1` was tested, and the outcome was “inactive”.
`CC1(C)C(=O)N(Br)C(=O)N1Br` was tested, and the outcome was “inactive”.
For `CCn1nc(Cc2ccccc2)cc1C1CCN(C[C@H]2C[C@H](N(C)[C@@H](C(=O)O)C(C)C)C[C@@H]2c2cccc(F)c2)CC1`, the outcome was “inactive”.
In the case of `CC[C@H]1CC[C@H](NCc2cc3c(cc2OC)[C@H]2C[C@H]2C(=O)N3C)[C@H](c2ccccc2)N1`, the outcome is reported as “inactive”.
With `Cn1c(=O)c2c(ncn2C)n(C)c1=O` the outcome was “inactive”.
With `Cn1cnc([N+](=O)[O-])c1Sc1ncnc2nc[nH]c12` the AC50 was 27 µM (active).
For `O=C(O)c1cc(N=Nc2ccc(S(=O)(=O)Nc3ccccn3)cc2)ccc1O`, the outcome was “inactive”.
`C1=CCCC=CCCC=CCC1` was tested, and the outcome was “inactive”.
With `CCOCCO` the outcome was “inactive”.
In the case of `O=C(OC[C@H]1O[C@@H](OC(=O)c2cc(O)c(O)c(OC(=O)c3cc(O)c(O)c(O)c3)c2)[C@H](OC(=O)c2cc(O)c(O)c(OC(=O)c3cc(O)c(O)c(O)c3)c2)[C@@H](OC(=O)c2cc(O)c(O)c(OC(=O)c3cc(O)c(O)c(O)c3)c2)[C@@H]1OC(=O)c1cc(O)c(O)c(OC(=O)c2cc(O)c(O)c(O)c2)c1)c1cc(O)c(O)c(OC(=O)c2cc(O)c(O)c(O)c2)c1`, the AC50 is reported as 7.91 µM (active).
With `Cc1c(-c2cccnc2)c2ccccc2n1CCCCC(=O)O` the outcome was “inactive”.
`COc1ccc(-n2nc(C(F)F)cc2-c2ccc(S(C)=O)cc2)cc1` (stereo not given) was tested, and the outcome was “inactive”.
With `Nc1cccc(N)c1` the outcome was “inactive”.
`Cc1[nH]cnc1C[C@H]1CCc2c(C)c3ccccc3n2C1=O` was tested, and the AC50 was 17.1 µM (active).
In the case of `CCCCCCCCCCCCCCCO`, the outcome is reported as “inactive”.
In the case of `Cc1ccc(C)c(O)c1`, the outcome is reported as “inactive”.
For `CC(C)=CCC/C(C)=C\CO`, the outcome was “inactive”.
In the case of `COC(=O)c1ccccc1O`, the outcome is reported as “inactive”.
In the case of `CC(C)=CCCC(C)CCO` (stereo not given), the outcome is reported as “inactive”.
For `CC(C)CCO`, the outcome was “inactive”.
In the case of `CCC(C)(C)C(=O)O[C@H]1C[C@@H](C)C=C2C=C[C@H](C)[C@H](CC[C@@H]3C[C@@H](O)CC(=O)O3)[C@H]21`, the AC50 is reported as 5.7 µM (active).
`CNS(=O)(=O)c1cc(C(=O)N2CCC(CCN3C4CCC3CC(n3c(C)nc5ccccc53)C4)(c3cccc(F)c3)CC2)c(Cl)cc1F` (stereo not given) was tested, and the AC50 was 18.4 µM (active).
In the case of `O=c1[nH]c2ccc(S(=O)CCN3CCC(Cc4ccc(F)cc4)CC3)cc2o1` (stereo not given), the AC50 is reported as 80.3 µM (active).
In the case of `Nc1ccc(Nc2ccccc2)cc1`, the AC50 is reported as 50 µM (active).
With `CN(C)c1ccc(N=NS(=O)(=O)O)cc1` the AC50 was 50 µM (active).
`C1N2CN3CN1CN(C2)C3` was tested, and the outcome was “inactive”.
For `O=C(O)CCN(C1(C(=O)NO)CCCC1)S(=O)(=O)c1ccc(Oc2ccc(F)cc2)cc1`, the outcome was “inactive”.
`Cc1ccc(N)cc1O` was tested, and the AC50 was 23.1 µM (active).
In the case of `CC(C)=CCCC(C)=CC=O`, the outcome is reported as “inactive”.
In the case of `O=C1OC(=O)C2C3C=CC(C3)C12` (stereo not given), the outcome is reported as “inactive”.
For `CC(C)=CCC/C(C)=C/CO`, the outcome was “inactive”.
With `O=c1n(CC2CO2)c(=O)n(CC2CO2)c(=O)n1CC1CO1` (stereo not given) the outcome was “inactive”.
With `Clc1nc(Cl)c(Cl)c(Cl)c1Cl` the outcome was “inactive”.
In the case of `CCOc1cccc(-n2cc(C(=O)N3CCN(c4cc(C(=O)O)c5ccccc5c4)CC3)nc2-c2ccc(C)cc2)c1`, the AC50 is reported as 30.2 µM (active).
